Results filed as inconclusive are left out. Active and inactive are the calls of the source. Unless noted, calls come from the whole dose curve; as a rule, active = well fitted curve in the direction sought with a large enough effect; inconclusive = small, poorly fitted or top-dose-only effect, or another doubt; inactive = no such curve, though single readings can be large; an effect the other way counts as inactive or inconclusive.
Legend:
[1] = target: Lysosomal acid glucosylceramidase (Homo sapiens) (UniProt P04062); test: Glucocerebrosidase-p2 (AID 348; in the data active = potency below about 10 µM; note: potency is the fitted concentration of half-maximal effect); settings: purified GBA, blue fluorogenic substrate, 40 min
Chain of Lysosomal acid glucosylceramidase (Homo sapiens) (P04062 whole entry, looked up): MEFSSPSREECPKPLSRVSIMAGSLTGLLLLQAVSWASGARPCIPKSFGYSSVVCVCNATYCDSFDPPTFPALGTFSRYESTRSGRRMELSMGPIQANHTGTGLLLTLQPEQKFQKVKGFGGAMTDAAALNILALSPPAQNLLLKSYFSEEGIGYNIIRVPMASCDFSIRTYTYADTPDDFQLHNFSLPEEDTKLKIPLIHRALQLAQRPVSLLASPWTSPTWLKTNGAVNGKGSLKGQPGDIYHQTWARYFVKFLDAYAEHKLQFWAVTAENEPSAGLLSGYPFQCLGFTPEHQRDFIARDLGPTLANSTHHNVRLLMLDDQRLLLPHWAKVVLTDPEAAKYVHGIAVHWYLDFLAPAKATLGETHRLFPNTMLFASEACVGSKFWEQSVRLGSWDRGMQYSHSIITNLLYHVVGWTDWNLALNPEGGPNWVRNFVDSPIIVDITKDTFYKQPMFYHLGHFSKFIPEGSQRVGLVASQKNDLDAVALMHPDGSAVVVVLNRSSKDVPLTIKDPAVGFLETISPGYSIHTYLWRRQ
How it was run: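 Normal human glucocerebrosidase (0.2 nM) with blue fluorogenic substrate (80 uM final) in citrate/phosphate pH 5.9 with 10mM sodium taurocholate, 0.01% tween-20; 40 min RT, NaOH/glycine stop; fluorescence Ex 365/Em 440; AC50 from a titration from 0.6 nM upwards.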

[2] = AP1 Signaling Pathway (AID 357; active = well fitted curve in either direction with a large enough effect, not every such curve was filed as active; note: % is set by controls: 0 for no effect and ±100 for the full control effect); settings: ME-180 AP-1-bla reporter, EGF-induced, beta-lactamase ratio, 5 h; at 7.69 µM (top of the series) unless noted
How it was run: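 In this screen, ME-180 cells in Opti-MEM with 0.5% dialyzed FBS received EC50 EGF and compound titrations for 5 h. AP-1 reporter beta-lactamase was detected via CCF4 ratio, giving AC50 for positive and negative modulators.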

[3] = NFAT Signaling Pathway (AID 444; active = well fitted curve in either direction with a large enough effect, not every such curve was filed as active;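 note: carbachol stimulus at about its EC50 of 1 µM final; % is set by controls: 0 for no effect and ±100 for the full control effect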); settings: Jurkat NFAT-bla M1, carbachol, beta-lactamase ratio, 5 h; at 7.69 µM (top of the series) unless noted
How it was run: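 Jurkat cells with NFAT-driven β-lactamase reporter and co-expressed M1 receptor, stimulated with carbachol (final 1 uM, ~EC50), compound titration, 5 h at 37 °C. CCF4 loaded 1 h at RT; 460/530 nm ratio gave %activity and AC50.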

[4] = Stat Signaling Pathway (AID 446; active = well fitted curve in either direction with a large enough effect, not every such curve was filed as active;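 note: ME-180 cervical cancer cells given 40 pM IL-6 alongside compound; SIE-controlled beta-lactamase reporter measured as 460/530 nm FRET emission ratio; % is set by controls: 0 for no effect and ±100 for the full control effect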); settings: ME-180 SIE beta-lactamase reporter, IL-6 stimulated, 5 h; at 7.69 µM (top of the series) unless noted
How it was run: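 Overnight-plated ME-180 cells bearing a STAT Inducible Element beta-lactamase reporter; 5 h co-exposure to compound and 40 pM IL-6; values normalized to 300 pM IL-6 and 125 nM JAK inhibitor controls.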

[5] = target: Glucocorticoid receptor (Homo sapiens) (UniProt P04150); test: GR-GFP Redistribution (AID 450;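 active = compounds whose dose series gives a full or clear partial fitted curve of increased nuclear translocation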; note: potency is the fitted concentration of half-maximal effect); settings: U2OS GR-GFP nuclear translocation, laser cytometry, 2 h
Chain of Glucocorticoid receptor (Homo sapiens) (P04150 whole entry, looked up, the tested form may be a part): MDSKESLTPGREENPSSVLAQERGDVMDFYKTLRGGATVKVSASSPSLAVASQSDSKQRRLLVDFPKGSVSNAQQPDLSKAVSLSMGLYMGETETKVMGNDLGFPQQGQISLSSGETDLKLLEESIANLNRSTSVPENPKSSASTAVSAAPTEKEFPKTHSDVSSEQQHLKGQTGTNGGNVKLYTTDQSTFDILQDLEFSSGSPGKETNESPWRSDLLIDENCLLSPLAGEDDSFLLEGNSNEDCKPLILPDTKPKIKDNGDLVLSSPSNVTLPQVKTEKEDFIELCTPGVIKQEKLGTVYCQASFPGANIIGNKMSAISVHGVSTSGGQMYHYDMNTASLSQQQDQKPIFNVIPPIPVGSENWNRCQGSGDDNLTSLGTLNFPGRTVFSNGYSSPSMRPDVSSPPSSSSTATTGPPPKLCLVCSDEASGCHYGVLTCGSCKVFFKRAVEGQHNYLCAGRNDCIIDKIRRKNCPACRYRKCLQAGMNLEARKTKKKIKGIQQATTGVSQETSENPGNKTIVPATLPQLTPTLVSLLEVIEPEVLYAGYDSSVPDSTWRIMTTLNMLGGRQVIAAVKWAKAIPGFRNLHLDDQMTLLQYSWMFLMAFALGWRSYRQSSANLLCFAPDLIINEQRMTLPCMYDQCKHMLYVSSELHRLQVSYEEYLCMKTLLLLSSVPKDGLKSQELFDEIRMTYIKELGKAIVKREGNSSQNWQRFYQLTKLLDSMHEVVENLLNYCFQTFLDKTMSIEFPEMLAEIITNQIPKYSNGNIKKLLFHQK

[6] = target: Glucocorticoid receptor (Homo sapiens) (UniProt P04150); test: GR-EFC Redistribution (AID 451; calls by dose curve; note: potency is the fitted concentration of half-maximal effect); settings: CHO-K1 GR-EFC translocation, beta-gal luminescence, 2 h
How it was run: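 CHO-K1 cells expressing nuclear EA and GR-ED fragments of b-gal; compounds titrated up to 46 uM final, 2 h at 37 C. GR nuclear translocation read as complemented b-gal luminescence after 1 h RT detection.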

[7] = target: Mitogen-activated protein kinase 10 (Mus musculus) (UniProt Q61831); test: JNK3 AlphaScreen Assay (AID 530; active = well fitted curve in either direction with a large enough effect, not every such curve was filed as active;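 note: kinase came from lysate of stimulated human HepG2 cells; signal reports phosphorylation of biotinylated GST-cJun 1-79 at Ser73 with 10 µM ATP; % is set by controls: 0 for no effect and ±100 for the full control effect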); settings: JNK3 lysate, c-Jun phosphorylation; series mostly up to 57.1 µM
How it was run: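 HepG2 lysate (IL-1b/TNFa pre-activated) + biotin-GST-cJun 1-79 + anti-pSer73 cJun; cpd titration, 15 min RT; ATP 10 uM start; Tris pH 7.6, MgCl2, DTT, vanadate; beads in EDTA buffer; AlphaScreen.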

[8] = target: 3',5'-cyclic-AMP phosphodiesterase 4B (Homo sapiens) (UniProt Q07343); test: qHTS Assay for Inhibitors of PDE-IV (AID 607; active = well fitted activation curve with a large enough effect in the main read-out, with a control signal flat, not every such curve was filed as active; note: % of control where 0% means no effect); settings: HEK293 ACTOne CNG channel cells, membrane potential fluorescence; series mostly up to 22.9 µM
Chain of 3',5'-cyclic-AMP phosphodiesterase 4B (Homo sapiens) (Q07343 whole entry, looked up): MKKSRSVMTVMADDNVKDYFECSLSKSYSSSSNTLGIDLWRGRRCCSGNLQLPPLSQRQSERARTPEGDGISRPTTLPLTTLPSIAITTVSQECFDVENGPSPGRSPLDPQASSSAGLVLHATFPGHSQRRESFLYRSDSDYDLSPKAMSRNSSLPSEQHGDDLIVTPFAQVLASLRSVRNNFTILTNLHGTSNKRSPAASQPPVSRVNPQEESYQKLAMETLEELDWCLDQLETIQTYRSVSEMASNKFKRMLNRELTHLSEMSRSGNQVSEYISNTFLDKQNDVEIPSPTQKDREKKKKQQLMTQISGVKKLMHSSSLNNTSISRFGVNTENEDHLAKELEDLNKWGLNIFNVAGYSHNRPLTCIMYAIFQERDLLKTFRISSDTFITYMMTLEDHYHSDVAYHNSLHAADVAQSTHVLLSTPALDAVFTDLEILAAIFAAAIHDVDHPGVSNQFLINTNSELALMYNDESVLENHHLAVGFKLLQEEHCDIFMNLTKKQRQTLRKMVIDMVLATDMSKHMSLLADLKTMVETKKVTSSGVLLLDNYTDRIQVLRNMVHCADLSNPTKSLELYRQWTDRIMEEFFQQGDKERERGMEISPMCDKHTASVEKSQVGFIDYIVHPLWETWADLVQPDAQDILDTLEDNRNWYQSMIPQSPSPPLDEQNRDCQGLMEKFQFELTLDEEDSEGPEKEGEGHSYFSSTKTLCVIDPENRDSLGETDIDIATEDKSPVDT
How it was run: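 Live HEK293 cells with a modified cyclic nucleotide-gated (CNG) channel report intracellular cAMP via membrane-potential dye fluorescence (ex 535/em 590 nm). Endogenous PDE-IV was targeted. Compounds were tested at up to 22.9 uM final; RO 20-1724 100 uM served as control.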

[9] = qHTS Assay for Lipid Storage Modulators (AID 1519; calls by dose curve); settings: Drosophila S3 cells, BODIPY lipid droplet/cell ratio, laser cytometry, cells loaded with oleic acid; for activity change, negative = inhibition: at 57.5 µM (top of the series)
How it was run: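 Cells seeded at 5,000 per well were treated with compounds over a concentration series and loaded with oleic acid (400 uM, as added). Lipid droplet fluorescence (488 nm excitation, 500-530 nm channel) was read by laser-scanning cytometry and normalized to 20 uM Triacsin C.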

[10] = target: Dual specificity protein kinase CLK4 (Homo sapiens) (UniProt Q9HAZ1); test: qHTS Assay for Inhibitors of CDC-like Kinase 4 (Kinase-Glo Assay) (AID 1770); settings: recombinant Clk4, Kinase-Glo ATP depletion luminescence; series mostly up to 66.7 µM; note: nearly all actives have a fitted effect of over 65% in size; note: potency is the fitted concentration of half-maximal effect
Chain of Dual specificity protein kinase CLK4 (Homo sapiens) (Q9HAZ1 whole entry, looked up): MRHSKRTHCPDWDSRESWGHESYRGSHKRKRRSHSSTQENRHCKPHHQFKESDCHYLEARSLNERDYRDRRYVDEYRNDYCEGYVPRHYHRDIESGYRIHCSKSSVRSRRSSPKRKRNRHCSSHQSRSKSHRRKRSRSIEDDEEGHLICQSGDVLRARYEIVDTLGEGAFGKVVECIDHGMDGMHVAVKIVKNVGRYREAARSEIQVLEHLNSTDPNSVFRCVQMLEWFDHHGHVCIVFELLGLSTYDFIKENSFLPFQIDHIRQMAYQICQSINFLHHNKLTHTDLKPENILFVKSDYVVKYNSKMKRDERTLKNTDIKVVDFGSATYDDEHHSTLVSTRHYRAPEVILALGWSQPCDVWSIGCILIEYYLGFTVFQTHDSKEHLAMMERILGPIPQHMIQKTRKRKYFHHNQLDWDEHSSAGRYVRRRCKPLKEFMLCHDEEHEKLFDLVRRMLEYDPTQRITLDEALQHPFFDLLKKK
How it was run: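 Readout: Kinase-Glo luminescence from ATP left after a 4.5 h room-temperature reaction of 25 nM Clk4 with 100 uM RS peptide and 1 uM ATP (final). Buffer: 25 mM Tris pH 7.5, 10 mM MgCl2.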

[11] = target: Dual specificity protein kinase CLK4 (Homo sapiens) (UniProt Q9HAZ1); test: qHTS Assay for Inhibitors of CDC-like Kinase 4 (ADP-Glo Assay) (AID 1771); settings: recombinant CLK4, ADP-Glo luminescence; series mostly up to 80 µM; note: nearly all actives have a fitted effect of over 70% in size; note: potency is the fitted concentration of half-maximal effect
How it was run: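 25 nM Clk4, 100 uM RS peptide, 1 uM ATP (final); 2 mM MgCl2, 0.5 mM EGTA, 2.5 mM DTT, 0.01% Triton X-100; 1 hr RT. ADP-Glo readout: ATP depletion 45 min, conversion/luciferase 30 min, luminescence.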

[12] = target: Dual specificity protein kinase CLK4 (Homo sapiens) (UniProt Q9HAZ1); test: qHTS Assay for Inhibitors of CDC-like Kinase 4 (ADP-FP Assay) (AID 1795); settings: Transcreener ADP fluorescence polarization; series mostly up to 50 µM; note: nearly all actives have a fitted effect of over 60% in size; note: potency is the fitted concentration of half-maximal effect
How it was run: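 FP readout: Orange Transcreener ADP2 tracer (4 nM) plus ADP antibody, read after 30 min at room temperature. Kinase step: 6.25 nM Clk4, 100 uM RS peptide, 1 uM ATP, pH 7.5, 1 h.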

[13] = target: Ubiquitin carboxyl-terminal hydrolase 1 (Homo sapiens) (UniProt O94782); test: Inhibitors of USP1/UAF1: Pilot qHTS (AID 504865); settings: purified USP1/UAF1, Ub-rhodamine cleavage fluorescence; series mostly up to 54.9 µM;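 note: rhodamine fluorescence freed from ubiquitin-rhodamine substrate followed over time; top concentration of the series differs between compounds; % is set by controls: 0 for no effect and ±100 for the full control effect; nearly all actives have a fitted effect of over 35% in size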
Chain of Ubiquitin carboxyl-terminal hydrolase 1 (Homo sapiens) (O94782 whole entry, looked up): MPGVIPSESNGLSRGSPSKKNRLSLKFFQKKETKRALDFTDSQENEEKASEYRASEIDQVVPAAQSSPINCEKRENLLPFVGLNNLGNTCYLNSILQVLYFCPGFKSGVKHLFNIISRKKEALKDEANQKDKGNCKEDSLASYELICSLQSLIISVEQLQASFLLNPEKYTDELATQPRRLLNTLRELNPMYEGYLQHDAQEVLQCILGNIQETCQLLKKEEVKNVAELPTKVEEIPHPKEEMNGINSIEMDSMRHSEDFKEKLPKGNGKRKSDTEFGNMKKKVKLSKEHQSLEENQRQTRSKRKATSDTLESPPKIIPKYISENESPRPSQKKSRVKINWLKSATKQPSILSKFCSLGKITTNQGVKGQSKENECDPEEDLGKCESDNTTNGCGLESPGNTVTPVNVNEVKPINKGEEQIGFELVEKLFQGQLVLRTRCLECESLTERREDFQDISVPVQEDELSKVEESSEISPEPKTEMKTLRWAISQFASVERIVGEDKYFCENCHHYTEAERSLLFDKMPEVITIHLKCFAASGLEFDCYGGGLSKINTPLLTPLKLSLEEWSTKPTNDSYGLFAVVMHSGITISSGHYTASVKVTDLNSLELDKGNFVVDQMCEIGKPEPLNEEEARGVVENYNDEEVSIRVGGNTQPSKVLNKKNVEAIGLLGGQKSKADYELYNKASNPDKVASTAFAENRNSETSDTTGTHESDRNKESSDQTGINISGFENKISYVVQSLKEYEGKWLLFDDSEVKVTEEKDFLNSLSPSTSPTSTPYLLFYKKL
How it was run: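 1nM USP1/UAF1 + cpd, 15 min RT; start w/ Ub-Rho 150nM final; kinetic FL 480/540 nm, 6 reads q60 s. Buffer 50mM HEPES pH 7.8, 0.5mM EDTA, 1mM TCEP, 0.01% Tween-20, 0.1 mg/ml BSA.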

[14] = Primary qHTS for small molecule stabilizers of the endoplasmic reticulum resident proteome: Secreted ER Calcium Modulated Protein (SERCaMP) assay (AID 1508630); settings: SH-SY5Y GLuc-SERCaMP (Gaussia luciferase released on ER calcium loss) secretion, thapsigargin, luminescence; series mostly up to 38.4 µM; note: % is set by controls: 0 for no effect and ±100 for the full control effect
How it was run: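 The SH-SY5Y reporter protocol was run at 3 concentrations up to 38.3 uM (primary) or 11 concentrations (follow-up): 16 h compound, 100 nM thapsigargin for 4 h, then extracellular luciferase luminescence.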

[15] = qHTS Assay for Identification of Small Molecule Agonists for Hypoxia Response Element Signaling Pathway (AID 914; active = well fitted activation curve with a large enough effect in the signal ratio, with a control signal flat, not every such curve was filed as active; the % refers to the signal ratio; note: % of control where 0% means no effect); settings: ME-180 (cervical carcinoma) HRE-bla reporter, beta-lactamase ratio, CoCl2, 17 h; activation: stronger effect = higher value
How it was run: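 HRE-bla ME-180 cells, overnight plating in Opti-MEM with 0.5% dialyzed FBS; cpd titration + EC50 CoCl2, 17 h, 37 degrees Celsius; CCF4 2.5 h RT; 460/530 nm ratio; AC50.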

[16] = measured here: cell count channel max response
[17] = measured here: lipid channel max response

Structure (SMILES)	Potency [1]	activity change, negative = inhibition [2]	activity change, negative = inhibition [3]	activity, negative = inhibition [4]	Potency [5]	Potency [6]	outcome [7]	Potency [8]	activity change, negative = inhibition [9]	max response [9, 16]	max response [9, 17]	Potency [10]	Potency [11]	Potency [12]	Potency [13]	Potency [14]	activation [15]
CN1CCN(c2ncc3ncc(=O)n(C4CC4)c3n2)CC1	> 11.4 µM (inactive)	-15.2% (inactive)	-12.8% (inactive)	-9.77% (inactive)	> 9.22 µM (inactive)	> 46 µM (inactive)	inactive	inactive	-0.747% (inactive)	-13.5%	-12.9%	inactive	inactive	inactive	inactive	inactive	
Cc1nc2cnc(N3CCOCC3)nc2n(C[C@H]2CCCO2)c1=O	> 11.4 µM (inactive)	-13.4% (inactive)	-4.93% (inactive)	-8.29% (inactive)	> 9.22 µM (inactive)	> 46 µM (inactive)	inactive		3.62% (inactive)	10.2%	13.9%	inactive	inactive	inactive	inactive	inactive	
CS(=O)(=O)Nc1cccc(-c2ccc3ncnc(NC4CCNCC4)c3c2)c1	> 11.4 µM (inactive)	6.55% (inactive)	0.249% (inactive)	4.8% (inactive)	> 46 µM (inactive)	> 46 µM (inactive)	inactive	inactive	4.99% (inactive)	3.42%	11%	11.2 µM (active)	7.08 µM (active)	11.2 µM (active)	inactive	inactive	
COc1ccc(-c2nc3cnc(Oc4cccc(Cl)c4)nc3n(CCC#N)c2=O)cc1	> 11.4 µM (inactive)	-19.7% (inactive)		-7.46% (inactive)	> 9.22 µM (inactive)	> 46 µM (inactive)	inactive	inactive	2.97% (inactive)	13.8%	14.8%	inactive	inactive	inactive	inactive	inactive	
CCNc1ncc2nc(-c3ccccc3)c(=O)n(C[C@H]3CCCO3)c2n1	> 11.4 µM (inactive)	0.0155% (inactive)			> 9.22 µM (inactive)	> 46 µM (inactive)	inactive		-15.5% (inactive)	3.11%	-10%	inactive	inactive	inactive	inactive	inactive	
Cc1cnc(CNc2ccnc(-c3ccccc3CN(C)C)n2)cn1	> 11.4 µM (inactive)	10.8% (inactive)	-5.1% (inactive)	12.3% (inactive)	> 46 µM (inactive)	> 46 µM (inactive)	inactive	inactive	5.8% (inactive)	23.9%	27.5%	inactive	inactive	inactive	inactive	inactive	
CN(C)C(=O)c1ccc(-c2cc(-n3ccnc3)ncn2)cc1	> 11.4 µM (inactive)	-15.5% (inactive)	7.69% (inactive)	7.04% (inactive)	> 46 µM (inactive)	> 46 µM (inactive)	inactive	inactive	4.31% (inactive)	14.1%	16.5%	11.2 µM (active)	10 µM (active)	12.6 µM (active)	inactive	inactive	
COc1ccc(Oc2ncc3nc(-c4ccc(OC)cc4)c(=O)n(C4CC4)c3n2)cc1	> 11.4 µM (inactive)	-17.1% (inactive)	18.7% (inactive)	-1.53% (inactive)	> 9.22 µM (inactive)	> 46 µM (inactive)	inactive	inactive	-0.219% (inactive)	4.42%	-0.829%	inactive	inactive	inactive	inactive	inactive	12.9% (inactive)

Source: PubChem BioAssay (NCATS)
